Bioassay records deposited in PubChem by National Center for Advancing Translational Sciences (NCATS).
RE007 growth inh: less growth of the S. pombe RE007 Vpr strain; S. pombe RE007 Vpr strain, BacTiter-Glo ATP luminescence, 24 h; Potency, µM (doses to about 92.2 µM), inactives show at the top dose activity change, negative = less growth, most hits filed as inhibitors; 360,000 compounds, 0.21% hits; active = well fitted falling curve with a large enough effect; inconclusive = small, poorly fitted or top-dose-only effect; inactive = no such curve, though single readings can be large or run the other way; note: nearly all actives have a fitted effect of over 50% in size
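Fission yeast strain RE007, carrying one chromosomally integrated HIV-1 vpr copy, was seeded at OD 0.01 in PMG+AL medium with 23 nL pinned compound. After 24 h at 30 °C and 99% humidity, viability was read by BacTiter-Glo luminescence.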
Giardia FBPA inh: inhibitors of Giardia lamblia fructose-1,6-bisphosphate aldolase | 290,000 compounds, 0.71% hits | purified Giardia FBPA | Potency, µM (series often up to 59.6 µM), inactives show at the highest dose activity, negative = inhibition, actives largely listed as inhibitors | A8B2U2 | AID 2451; note: nearly all actives have a fitted effect of over 55% in size
Target sequence (A8B2U2 whole entry, looked up): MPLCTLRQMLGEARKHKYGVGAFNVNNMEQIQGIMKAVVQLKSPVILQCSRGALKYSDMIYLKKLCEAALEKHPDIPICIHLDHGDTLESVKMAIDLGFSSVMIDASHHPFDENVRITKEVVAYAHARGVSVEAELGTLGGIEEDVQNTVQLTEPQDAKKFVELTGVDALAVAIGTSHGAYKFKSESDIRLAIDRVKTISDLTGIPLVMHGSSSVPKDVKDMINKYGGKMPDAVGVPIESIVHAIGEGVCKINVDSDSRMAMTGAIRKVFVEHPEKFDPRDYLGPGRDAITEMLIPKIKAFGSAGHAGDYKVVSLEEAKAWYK
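40 nM FBPA preincubated 10 min at RT with compound (up to 57.5 uM final), then substrate plus GAPDH/TPI/NAD/arsenate coupling and diaphorase/resazurin added. Fluorescence read after 20 min at RT, 525/598 nm.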
Sm TGR block: inhibitors of Schistosoma mansoni thioredoxin glutathione reductase; Q962Y6; purified TGR, DTNB reduction, TNB absorbance 405 nm; Potency, µM (top dose mostly 114 µM), for inactives: at the top dose activity change, negative = inhibition, most hits filed as inhibitors; 360,000 compounds, 3% hits; AID 485364; note: nearly all actives have a fitted effect of over 60% in size
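Kinetic colorimetric format: TGR-catalysed, NADPH-driven DTNB reduction monitored via TNB absorbance. Enzyme dispensed at 20 nM; compound exposure 15 min at room temperature before reaction start.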
AmpC detergent: blocks E. coli AmpC beta-lactamase in detergent assay | 370,000 compounds, 0.041% hits | Potency, µM (highest dose often 114 µM), for the others: at the top dose activity change, negative = inhibition, most hits filed as inhibitors | AID 485294 | AmpC hydrolysis of nitrocefin, absorbance 480 nm, 0.01% Triton | P00811;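 note: 0% = no-compound wells and -100% = no-enzyme wells; nearly all actives have a fitted effect of over 25% in size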
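20 mM phosphate pH 7.0 + 0.01% (detergent screen) or 0.0001% Triton X-100; 5.3 nM AmpC reagent; cpd preinc 15 min RT; nitrocefin (800 uM stock) to start; A480 q20 s × 4 min; Activity was normalised to no-enzyme and no-compound control wells.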
AmpC inh no detg: blocks E. coli AmpC beta-lactamase in detergent-free assay; P00811; AmpC nitrocefin hydrolysis, absorbance 480 nm, 0.0001% Triton; Potency, µM (top dose mostly 57.1 µM), for inactives: top-dose activity change, negative = inhibition, usual class: inhibitors; 330,000 compounds, 0.52% hits; AID 485341;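 note: plate controls were no compound for no effect and no enzyme for full effect; nearly all actives have a fitted effect of over 20% in size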
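20 mM phosphate pH 7.0 + 0.01% (detergent screen) or 0.0001% Triton X-100; 5.3 nM AmpC reagent; cpd preinc 15 min RT; nitrocefin (800 uM stock) to start; A480 q20 s × 4 min; Activity was normalised to no-enzyme and no-compound control wells.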
Active calls of the source: *; ? = inconclusive; nt = no result given; [ ] = dose if it differs, or a comment. In the library only some 3.4% were active in any assay of this set; here they are far more common. Unless noted, calls come from the whole dose curve; as a rule, active = well fitted curve in the direction sought with a large enough effect; inconclusive = small, poorly fitted or top-dose-only effect, or another doubt; inactive = no such curve, though single readings can be large; an effect the other way counts as inactive or inconclusive. Unless noted, % is set by controls: 0 for no effect and ±100 for the full control effect; potency is the fitted concentration of half-maximal effect.

SMILES	RE007 growth inh	Giardia FBPA inh	Sm TGR block	AmpC detergent	AmpC inh no detg
CCCn1c2ccccc2c2cnn(CC(=O)OC)c(=O)c21	?	1%	0%	-13%	-5%
COC(CNC(=O)c1ccc2nc(-c3cccs3)c(-c3cccs3)nc2c1)OC	-10%	-7%	4%	-2%	-5%
COc1cc(NC(=O)CCS(=O)(=O)c2nc(-c3cccs3)cc(C(F)(F)F)n2)cc(OC)c1OC	nt	nt	?	-10%	-19%
CC(=O)Nc1cccc(NC(=O)c2cccc(OCc3ccccc3)c2)c1	6%	6%	3%	3%	-21%
COc1ccc(C)cc1NS(=O)(=O)c1ccc2[nH]c(=O)c(=O)[nH]c2c1	nt	nt	0%	-3%	nt
COc1cc(Cl)cc(C(=O)O)c1OCC(=O)O	-6%	4%	0%	2%	-13%
O=C(O)/C=C/C(=O)N(Cc1ccc2c(c1)OCO2)C1CC(=O)N(CCc2ccccc2)C1=O (stereo not given)	4%	6%	-17%	-17%	-14%
CN(C)c1ccc(/C=N\Nc2nc(-c3ccccc3)cc(=O)[nH]2)cc1	11%	1%	-5%	-12%	-22%
Cc1cc(Cl)cc(Cl)c1OCC(=O)NCc1ccco1	0%	-3%	40µM*	-13%	2%
Cc1ccc(S(=O)(=O)n2ccc(OC(=O)c3cccs3)n2)cc1	5%	11%	6.3µM*	0%	-30%
COc1ccc(-c2ccc(C#N)c(SCC(=O)NCc3ccco3)n2)cc1OC	-21%	1%	32µM*	4%	-1%
Cc1ccc(OCC(=O)Nc2ccc(Cl)cc2C(=O)c2ccccc2)cc1	12%	-2%	0%	-2%	-20%
CCOC(=O)c1ccc(N=Cc2nc(-c3ccccc3)oc2OC(C)=O)cc1	-16%	1%	?	?	-14%
Cc1ccc(NC(=O)Cc2ccc(Cl)cc2)cc1S(=O)(=O)N1CCCCCC1	0%	nt	-16%	-8%	-25%
COc1ccc(-c2nn(-c3ccccc3)cc2C(=O)O)cc1	3%	1%	0%	?	-12%
O=C(Cc1ccccc1)N/N=C/c1ccc(OC(=O)/C=C\c2ccco2)cc1	6%	0%	35µM*	5%	-30%
Cc1sc2ccccc2c1CC1=NCCN1	-5%[18.4 µM]	-6%	8%	0%	2%
COc1ccc(-c2[nH]ncc2CN(C)CCN2CCOCC2)cc1F	-8%	0%	3%	-7%	-6%
CCOc1ccccc1OCC(=O)NCc1ccco1	6%	-2%	20µM*	-1%	-2%
COc1ccccc1OCCCN1C(=O)C(=O)c2cccc(C)c21	-10%	?	3.2µM*	0%	3%
CCC(=O)NCC(c1cccs1)S(=O)(=O)c1ccc(C)cc1 (stereo not given)	2%	0%	89µM*	-10%	-12%
CC(C)(C)c1ccc(C(=O)N/C(=C\c2ccco2)C(=O)Nc2ccccc2C(=O)O)cc1	0%	-19%	40µM*	5%	-38%
CCOc1cc(C2c3c(-c4ccccc4)n[nH]c3C(=O)N2c2ccc(C(=O)O)cc2)ccc1O (stereo not given)	23%	21%	25µM*	-8%	-21%
CC(C(=O)NN)c1ccc([N+](=O)[O-])cc1 (stereo not given)	1%	2%	-8%	-2%	-25%
CCOC(=O)c1c(-c2ccc(C)cc2)csc1NC(=O)/C(C#N)=C/c1ccc(O)c(OC)c1	1%	-12%	-1%	-5%	8.9µM*
CCOC(=O)c1oc2c(c1C)-c1nn(Cc3cccc(Cl)c3)cc1CC2	nt	nt	-1%	17%	nt
CN(C)c1ccc(C2NC(=O)c3ccccc3N2)cc1 (stereo not given)	9%	-7%	10%	1%	1%
Cc1oc(C(=O)O)cc1CSCc1cc(C(=O)O)c(C)o1	-10%	-30%	45µM*	2%	3%
